Assays:
[1] = target: RAC-alpha serine/threonine-protein kinase (Homo sapiens) (UniProt P31749); conditions: at 0.1 µM
[2] = target: RAC-alpha serine/threonine-protein kinase (Homo sapiens) (UniProt P31749); conditions: at 1 µM
[3] = target: RAC-beta serine/threonine-protein kinase (Homo sapiens) (UniProt P31751); conditions: at 0.1 µM
[4] = target: RAC-beta serine/threonine-protein kinase (Homo sapiens) (UniProt P31751); conditions: at 1 µM
[5] = target: RAC-gamma serine/threonine-protein kinase (Homo sapiens) (UniProt Q9Y243); conditions: at 0.1 µM
[6] = target: RAC-gamma serine/threonine-protein kinase (Homo sapiens) (UniProt Q9Y243); conditions: at 1 µM
[7] = target: G protein-coupled receptor kinase 6 (Homo sapiens) (UniProt P43250); conditions: at 0.1 µM
[8] = target: G protein-coupled receptor kinase 6 (Homo sapiens) (UniProt P43250); conditions: at 1 µM
[9] = target: T1, Rhodopsin kinase GRK7 (Homo sapiens) (UniProt Q8WTQ7); conditions: at 0.1 µM
T1 sequence (whole entry): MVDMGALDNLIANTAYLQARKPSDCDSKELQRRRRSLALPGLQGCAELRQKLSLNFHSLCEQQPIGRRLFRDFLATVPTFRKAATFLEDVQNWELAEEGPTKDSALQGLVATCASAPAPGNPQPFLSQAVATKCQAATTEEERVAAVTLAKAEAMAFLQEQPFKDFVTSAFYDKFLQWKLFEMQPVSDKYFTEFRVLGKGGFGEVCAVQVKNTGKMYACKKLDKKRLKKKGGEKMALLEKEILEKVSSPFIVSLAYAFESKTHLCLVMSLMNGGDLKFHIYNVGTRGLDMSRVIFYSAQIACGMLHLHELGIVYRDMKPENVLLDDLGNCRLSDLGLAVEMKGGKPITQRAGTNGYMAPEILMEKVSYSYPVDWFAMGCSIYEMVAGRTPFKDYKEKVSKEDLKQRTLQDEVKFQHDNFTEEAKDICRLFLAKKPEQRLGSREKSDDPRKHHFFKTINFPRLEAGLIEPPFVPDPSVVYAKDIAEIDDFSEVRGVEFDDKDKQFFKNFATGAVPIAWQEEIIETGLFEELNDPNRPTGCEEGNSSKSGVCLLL

[10] = target: T1, Rhodopsin kinase GRK7 (Homo sapiens); conditions: at 1 µM

Chain of RAC-gamma serine/threonine-protein kinase (Homo sapiens) (Q9Y243 whole entry): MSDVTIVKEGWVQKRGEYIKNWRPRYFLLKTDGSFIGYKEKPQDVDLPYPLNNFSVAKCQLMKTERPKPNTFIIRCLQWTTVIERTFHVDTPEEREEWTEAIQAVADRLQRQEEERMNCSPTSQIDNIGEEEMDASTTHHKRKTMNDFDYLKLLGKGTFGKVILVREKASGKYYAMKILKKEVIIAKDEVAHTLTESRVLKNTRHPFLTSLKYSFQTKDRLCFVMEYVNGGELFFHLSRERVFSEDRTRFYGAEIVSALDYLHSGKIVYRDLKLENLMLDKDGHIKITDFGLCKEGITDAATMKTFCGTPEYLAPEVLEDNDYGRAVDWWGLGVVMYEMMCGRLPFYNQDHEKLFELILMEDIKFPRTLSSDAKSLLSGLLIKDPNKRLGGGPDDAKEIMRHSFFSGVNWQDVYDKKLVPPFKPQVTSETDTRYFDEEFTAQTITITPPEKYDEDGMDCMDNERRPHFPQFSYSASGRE
Chain of G protein-coupled receptor kinase 6 (Homo sapiens) (P43250 whole entry, looked up): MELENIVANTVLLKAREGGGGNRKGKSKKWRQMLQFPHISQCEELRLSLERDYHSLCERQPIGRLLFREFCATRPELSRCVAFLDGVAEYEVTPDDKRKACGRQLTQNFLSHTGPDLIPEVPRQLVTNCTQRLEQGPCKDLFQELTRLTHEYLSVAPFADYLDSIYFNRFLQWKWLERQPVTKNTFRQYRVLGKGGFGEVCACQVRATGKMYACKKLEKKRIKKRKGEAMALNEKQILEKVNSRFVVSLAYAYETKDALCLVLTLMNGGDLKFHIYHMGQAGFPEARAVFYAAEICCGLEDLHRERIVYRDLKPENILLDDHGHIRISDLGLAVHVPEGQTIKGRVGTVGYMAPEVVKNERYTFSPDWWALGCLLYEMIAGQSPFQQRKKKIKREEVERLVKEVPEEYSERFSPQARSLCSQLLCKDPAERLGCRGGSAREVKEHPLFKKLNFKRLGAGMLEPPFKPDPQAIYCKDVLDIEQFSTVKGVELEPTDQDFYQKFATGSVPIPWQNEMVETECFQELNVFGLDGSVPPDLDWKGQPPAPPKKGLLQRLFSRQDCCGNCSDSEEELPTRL
Chain of RAC-beta serine/threonine-protein kinase (Homo sapiens) (P31751 whole entry): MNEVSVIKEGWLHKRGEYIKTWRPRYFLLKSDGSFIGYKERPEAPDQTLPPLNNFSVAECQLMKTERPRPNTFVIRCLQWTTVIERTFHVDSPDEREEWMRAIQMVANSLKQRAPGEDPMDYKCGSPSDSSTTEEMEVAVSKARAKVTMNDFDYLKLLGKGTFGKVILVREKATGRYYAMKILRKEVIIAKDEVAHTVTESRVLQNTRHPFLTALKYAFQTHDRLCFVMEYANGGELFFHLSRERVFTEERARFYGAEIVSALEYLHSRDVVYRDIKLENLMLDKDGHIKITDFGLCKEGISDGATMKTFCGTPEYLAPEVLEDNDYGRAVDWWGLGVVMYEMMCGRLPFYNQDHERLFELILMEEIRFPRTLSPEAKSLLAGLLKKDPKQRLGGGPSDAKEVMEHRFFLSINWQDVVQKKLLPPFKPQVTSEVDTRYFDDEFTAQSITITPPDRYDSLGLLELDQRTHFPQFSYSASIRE
Chain of RAC-alpha serine/threonine-protein kinase (Homo sapiens) (P31749 whole entry): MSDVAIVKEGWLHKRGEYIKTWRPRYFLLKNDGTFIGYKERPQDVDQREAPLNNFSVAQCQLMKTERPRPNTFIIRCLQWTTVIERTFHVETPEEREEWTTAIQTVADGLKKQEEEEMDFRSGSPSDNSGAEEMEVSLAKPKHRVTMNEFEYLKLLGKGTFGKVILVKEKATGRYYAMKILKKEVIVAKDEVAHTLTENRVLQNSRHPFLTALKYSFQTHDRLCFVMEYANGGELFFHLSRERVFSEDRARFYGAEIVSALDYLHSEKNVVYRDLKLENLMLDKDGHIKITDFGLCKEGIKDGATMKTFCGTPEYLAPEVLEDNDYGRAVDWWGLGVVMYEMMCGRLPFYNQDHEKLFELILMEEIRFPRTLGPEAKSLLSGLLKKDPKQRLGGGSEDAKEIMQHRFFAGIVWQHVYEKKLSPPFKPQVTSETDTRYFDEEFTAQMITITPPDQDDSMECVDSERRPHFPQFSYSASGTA

| Compound | inhibition [1] | inhibition [2] | inhibition [3] | inhibition [4] | inhibition [5] | inhibition [6] | inhibition [7] | inhibition [8] | inhibition [9] | inhibition [10] |
| --- | --- | --- | --- | --- | --- | --- | --- | --- | --- | --- |
| C[C@@H](Oc1cc(-n2cnc3ccc(OC[C@@H](O)CO)cc32)sc1C(N)=O)c1ccccc1Cl | -0.94% | -0.9% | -0.48% | -0.32% | 0.07% | -0.44% | 1.08% | 4.23% | -4.63% | 3.37% |
| CCS(=O)(=O)c1ccc(OC)c(Nc2ncc(-c3cccc(OC)c3)o2)c1 | 0.36% | 0.85% | 1.41% | 0.82% | 1.04% | -0.57% | -1.06% | -5% | -0.18% | -8.47% |
| COc1cccc(-n2ncc3c(N/N=C/c4ccc(C)cc4)ncnc32)c1 | 1.26% | 0.76% | 1.76% | 1.75% | 0.43% | 1.94% | 4.73% | 5.93% | 11.7% | 7.9% |
| Cc1nc(-c2ccccc2)n2nc(NCCCN3CCOCC3)ncc12 | 0.61% | 0.11% | 0.45% | 2.03% | 0.57% | 4.13% | 3.41% | 0.49% | 5.84% | 2.44% |
| Cc1cc(O)cc(C)c1/C=C/c1cncc(C(=O)N(C)C)c1 | 0.52% | 0.6% | 2.14% | 0.78% | 1.44% | 1.3% | 3.76% | 0.05% | 0% | -6.95% |
| NS(=O)(=O)c1ccc(NC=C2C(=O)Nc3ccc4ncsc4c32)cc1 | 1.23% | -0.15% | 2.3% | 2.59% | 0.79% | 2.77% | 6.28% | 35.5% | 6.78% | 22.4% |
| NS(=O)(=O)c1ccc(N/N=C2\C(=O)Nc3ccc(Cl)cc32)cc1 | 1.17% | 1.19% | 3.01% | 2.43% | 1.79% | 1.82% | 4.41% | 8.19% | 2.49% | 2.98% |
| O=C1Nc2ccc(-c3cccnc3)cc2C1=Cc1cc(Br)c(O)c(Br)c1 | 1.65% | 2.74% | 1.49% | 2.84% | 1.24% | 1.67% | 11.3% | 46.1% | 20% | 60.3% |
| O=S(=O)(CCOCc1ccc(-c2ccc3ncnc(Nc4ccc(OCc5cccc(F)c5)c(Cl)c4)c3c2)o1)c1ccccc1 | -0.1% | -0.35% | 0.2% | 1.21% | -0.84% | 3.06% | 0.84% | 0.78% | 7.97% | 4.68% |
| COc1cccc(-n2nc(C)c3c(N/N=C(\C)c4ccncc4)ncnc32)c1 | -0.15% | -0.16% | -0.34% | 0.3% | -0.78% | 3.59% | 0.75% | 1.13% | 3.79% | 0.01% |
| Oc1cccc(-c2nc(-c3ccccc3)[nH]c2-c2ccncc2)c1 | -0.1% | 1.39% | 2.18% | 2.47% | 0.82% | 3.85% | 6.53% | 4.9% | 1.3% | -0.71% |
| CS(=O)(=O)CCNCc1nc(-c2ccc3ncnc(Nc4ccc(OCc5cccc(C(F)(F)F)c5)cc4)c3c2)cs1 | 0.2% | -0.66% | -0.39% | 0.39% | 0.84% | 1.91% | 0.43% | 0.06% | 3.85% | -1.01% |
| NS(=O)(=O)c1cccc(-c2cc3ccncc3cc2OCc2ccccc2)c1 | 1.37% | 0.84% | 1.79% | 2.65% | 2.96% | 0.32% | 0.24% | 2.95% | 2.9% | 4.85% |
| CCn1c(-c2nonc2N)nc2c(C#CC(C)(C)O)nc(OCCNC)cc21 | 20.8% | 67.4% | 33.1% | 75.3% | 23.1% | 68.2% | 4.94% | 3.62% | 9.11% | 2.53% |
| CN(C)C(=O)O[C@H]1CN[C@H](C#Cc2cc3ncnc(Nc4ccc(OCc5cccc(F)c5)c(Cl)c4)c3s2)C1 | 0.44% | 1.13% | 1.82% | 1.59% | 1.22% | -1.3% | 3.73% | 0.78% | 2.97% | 8.33% |
| O=C1Nc2ccccc2/C1=C/Nc1ccc2[nH]c(=O)[nH]c2c1 | 0.44% | 0.45% | 1.75% | 2.21% | 1% | 1.86% | 8.17% | 23.7% | 4.17% | 15.9% |
| Cc1ccc(O)cc1Nc1ccnc2ccc(S(C)(=O)=O)cc12 | 0.79% | 0.22% | 2.36% | 1.9% | 1.87% | 4.72% | 6.06% | 7.8% | 3.42% | 9.64% |

| Compound | inhibition [1] | inhibition [2] | inhibition [3] | inhibition [4] | inhibition [5] | inhibition [6] | inhibition [7] | inhibition [8] | inhibition [9] | inhibition [10] |
| --- | --- | --- | --- | --- | --- | --- | --- | --- | --- | --- |
| COc1cc(/C=N/Nc2ncnc3c2cnn3C(C)C)ccc1O | -0.05% | -2.56% | 0.47% | -1.58% | 0.98% | -1.46% | 4.24% | 77.6% | 1.66% | 7.37% |
| ON=C1CCc2cc(-c3nc(C4CCNCC4)[nH]c3-c3ccncc3)ccc21 | 0.07% | -0.21% | 0.72% | -1.73% | -0.56% | 0.98% | 0.43% | -2.74% | -0.92% | 1.83% |
| c1ccc(Cc2nc3ccc(Nc4ncnc5ccccc45)cc3[nH]2)cc1 | 0.62% | 0.65% | 1.38% | 1.4% | 1.19% | 0.88% | 3.39% | 3.05% | 0.46% | -1.96% |
| NC(=O)c1sc(-n2cnc3ccccc32)cc1OCc1ccccc1Br | 1.72% | 1.07% | 0.68% | 3.59% | 1.82% | 4.09% | 1.41% | 3.01% | 9.12% | 4.5% |
| Nc1nccc(-c2c(-c3ccc(F)cc3)nn3cc(C(F)(F)F)ccc23)n1 | 0.02% | -0.66% | -0.52% | 0.01% | 0.2% | -5.93% | -1.46% | -0.24% | 3.74% | 4.14% |
| CN(C)CCCn1c(-c2nonc2N)nc2cnccc21 | 0.01% | 1.38% | 1.85% | 3.82% | 0.92% | 1.84% | 3.78% | 3.55% | 2.61% | 5.07% |
| COc1ccc(-c2nn3ncccc3c2-c2ccnc(Nc3cccc(C(F)(F)F)c3)n2)cc1 | 0.68% | 0.72% | 1.23% | 1.84% | 0.37% | 1.95% | 3.32% | 2.16% | 5.25% | 1.87% |
| FC(F)(F)c1ccc(-c2nn3ncccc3c2-c2ccnc(Nc3ccc4c(c3)OCCO4)n2)cc1 | 0.91% | 0.98% | 0.17% | 0.25% | -0.63% | -0.79% | 1.14% | 12.6% | 4.88% | 11.6% |
| CCCN1CCCC(c2ccc(Nc3nc(Nc4cc(F)ccc4C(N)=O)c4cc[nH]c4n3)c(OC)c2)C1 (stereo not given) | 0.39% | 0.27% | 1.85% | 1.92% | 0.52% | 2.18% | 5.66% | 25.3% | 3.88% | 16.6% |
| CC(C)c1ccc2c(c1)NC(=O)/C2=N/Nc1ccc(S(N)(=O)=O)cc1 | -0.05% | -0.49% | -0.37% | 0.73% | -0.27% | 4.41% | -0.59% | -0.78% | 2.96% | -0.57% |
| OCc1ccc(-c2nc(-c3ccccn3)c(-c3ccc4c(c3)OCO4)[nH]2)cc1 | 1.19% | 1.53% | 2.08% | 2.51% | 1.57% | 0.86% | 0.03% | 1.18% | 2.93% | -2.28% |
| COc1cc2ncnc(Nc3ccc(C)c(O)c3)c2cc1OC | 0.49% | 0.96% | 1.99% | 1.77% | 1.98% | 1.76% | 6% | 5.91% | 4.99% | 7.5% |
| Nc1nccc(-c2c(-c3ccc(F)cc3)ncn2CCCN2CCOCC2)n1 | 1.68% | 1.55% | 2.52% | 0.79% | 1.64% | 3.69% | 4.54% | 5.62% | 2.89% | 8.32% |
| COC(=O)Nc1nc2cc(Oc3ccc(NC(=O)Nc4cccc(Br)c4)cc3)ccc2[nH]1 | 0.46% | 0.17% | 1.35% | 1.01% | 1.37% | -2.06% | 4.28% | 6.2% | 3.16% | 25.9% |
| NS(=O)(=O)c1cccc(Nc2cc(-c3ccc(F)cc3)n[nH]2)c1 | 1.57% | 2.41% | 3.5% | 2.66% | 2.29% | 3.03% | 4.03% | 8.09% | 2.68% | 5.14% |
| CN(C)c1cc2c(Nc3ccc4c(cnn4Cc4ccccc4)c3)ncnc2cn1 | 0.51% | 0.62% | 2.07% | 1.16% | 0.46% | 1.23% | 3.25% | 3.36% | 2.54% | 3.15% |

Source: ChEMBL document CHEMBL1961873, “Compounds: GSK PKIS; Assays: Nanosyn kinase panel” (2012)
